The values below come from PubChem BioAssay AID2241 (Broad Institute, 2010).

The whole screen tested about 21,000 compounds, of which about 110 (0.52%) were called active. The sample as a whole holds a higher share of actives than the screen did. A number with no mark means an inactive call.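 Rule for the calls: active = most replicate scores above 10, or exactly half above 10 with mean activity above 10; inconclusive = mean activity below 10 while half the replicates exceed 10; inactive = most replicate scores below 10.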

The assay is described as follows: caspase activation in A1-primed MEFs – cell-based, CaspaseGlo luminescence, A1 inhibitor project, primary screen (AID 2241).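 Note: effector caspase 3 and 7 activity cleaving a DEVD luciferin substrate.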 The following applies: MEF A1-2A-BIM cells, caspase-Glo luminescence, 3 h; stronger effect = higher value; percent of clofoctol signal, DMSO as zero; concentration not given here.
As for `COc1ccc(S(=O)(=O)Nc2ccc3c(c2)C(=O)N([C@@H](C)CO)C[C@H](C)[C@H](CN(C)Cc2ccc(C(=O)O)cc2)O3)cc1`, the caspase activation was 0.618%.
As to `O=C(NCc1ccc2c(c1)OCO2)c1sc(=S)n2c1[nH]c(=O)c1ccccc12`, the caspase activation was -0.669%.
In the case of `CCN1C(=O)c2ccccc2Sc2ccc(NC(=O)N3CCc4ccccc43)cc21`, the caspase activation is -0.754%.
The result for `O=C(c1nc2ncccn2n1)N(Cc1ccccc1)Cc1ccccc1` reads -0.322%; that for `Cc1cc(C)c(N=c2scc(C)n2Cc2ccccc2)c(C)c1`, 0.564%.
The result for `Cc1ccc(S(=O)(=O)N(CC(=O)Nc2cccnc2)c2cc(C)cc(C)c2)cc1` reads 0.203%; that for `O=C(COc1cccc(NC(=O)c2ccccc2)c1)NCCOc1ccccc1`, -0.0599%.
Take `OCCN1N=C2c3ccccc3CCC2C1c1ccccc1Cl` (centres undefined): the caspase activation is 0.231%.
Regarding `CC(=O)N1[C@@H](c2ccc(C)cc2)SC(C)(C)[C@@H]1C(=O)O`, the caspase activation was -0.0443%.
Take `C[C@H](CO)N1C[C@H](C)[C@H](CN(C)Cc2ccc(-c3ccccc3)cc2)Oc2ccc(NS(=O)(=O)c3ccccc3)cc2C1=O`: the caspase activation was 0.241%.
For `C[C@@H]1CN([C@H](C)CO)C(=O)c2cc(NC(=O)C3CCCCC3)ccc2O[C@@H]1CN(C)CC1CCCCC1`, the caspase activation is 0.287%.
Take `Cc1ccccc1N=C(N)N=C(N)N`: the caspase activation is 0.116%.
For `O=C(/C=C/c1ccccc1)NCCCCNCCCNC(=O)/C=C/c1ccccc1`, the caspase activation is -0.0105%.
Take `C[C@H]1CN([C@@H](C)CO)C(=O)c2cc(NC(=O)C3CC3)ccc2O[C@@H]1CN(C)Cc1ccc(Oc2ccccc2)cc1`: the caspase activation is 0.539%.
Take `CC1=CCC(C(=O)O)(C(=O)NCc2ccccc2)C(c2ccc(Br)cc2)C1` (centres undefined): the caspase activation was 0.252%.
For `O=C(c1ccccc1)C(CC(=O)N1CCOCC1)c1ccccc1` (centres undefined), the caspase activation is 0.00844%.
With `Cc1cc(C)n(CCc2nc3c4ccccc4n(Cc4ccc(Cl)cc4)c(=O)n3n2)n1`, the caspase activation was -0.449%.
As for `O=C(NCc1ccccc1Cl)C1=CSCCO1`, the figure is -0.087%; as for `COc1ccc(CN(C)C[C@@H]2Oc3ccc(NC(=O)Nc4cccc5ccccc45)cc3C(=O)N([C@H](C)CO)C[C@H]2C)cc1`, -0.083%; as for `Cc1noc(C)c1NC(=O)Nc1ccc2c(c1)C(=O)N([C@@H](C)CO)C[C@@H](C)[C@H](CN(C)Cc1ccc(C(F)(F)F)cc1)O2`, -0.666%.
`O=C(NCN1CCCCC1)C12CC3CC(CC(C3)C1)C2`: the caspase activation is 0.282%.
In the case of `Cc1ccc(S(=O)(=O)c2no[n+]([O-])c2S(=O)(=O)c2ccc(C)cc2)cc1`, the caspase activation was -3.56%.
With `Cc1ccccc1-n1c(-c2ccc(Br)cc2)n[nH]c1=S`, the caspase activation is -0.035%.
As for `CCCOc1ccc(Oc2nc(N(C)C)nc(N(C)C)n2)nn1`, the caspase activation is 0.458%.
`C[C@@H]1CN([C@H](C)CO)C(=O)c2cc(NS(=O)(=O)c3ccc(F)cc3)ccc2O[C@@H]1CN(C)C(=O)Nc1cccc2ccccc12`: the caspase activation is -0.274%.
For the compound `Cc1ccc(NC2=CC(=O)NC2)cc1`, the caspase activation was 1.28%.
In the case of `O=C(NCc1ccc2c(c1)OCO2)C12CC3CC(CC(C3)C1)C2`, the caspase activation is 0.545%.
For the compound `O=C(Nc1cccc(-c2nc3ccccc3o2)c1)c1ccc(Br)cc1`, the caspase activation is 14.9% (active).
With `Cc1ccc(-c2nc(Nc3ccccc3F)sc2C)cc1`, the caspase activation was -0.917%.
As to `C[C@@H]1CN([C@@H](C)CO)C(=O)c2cc(NC(=O)Nc3ccc(F)cc3)ccc2O[C@H]1CN(C)CC1CCCCC1`, the caspase activation is 0.271%.
With `CCOC(=O)c1cc(-c2ccccc2)n(-c2ccccc2C)n1`, the caspase activation is -0.391%.
Regarding `CCSc1ccc2nnc(CCNC(=O)c3ccccc3)n2n1`, the caspase activation is 0.0984%.
Regarding `CCn1c(=O)c2c(n3c(SCC(N)=O)nnc13)-c1ccccc1CC21CCCCC1`, the caspase activation is 1.18%.
`COc1cccc(NC(=O)c2cc3c(s2)-c2c(C)cccc2OC3)c1`: the caspase activation was -5.23%.
As to `Cc1ccc(S(=O)(=O)Nc2ccc3c(c2)C(=O)N([C@@H](C)CO)C[C@H](C)[C@@H](CN(C)Cc2ccc4c(c2)OCO4)O3)cc1`, the caspase activation is -0.498%.
On to `Cc1cc(-c2cccs2)c2c(N)c(C(=O)c3ccccc3)sc2n1`, for which the caspase activation was 1.1%.
The result for `CCN(CC)C(=S)SCc1nc(N)nc(Nc2ccccc2)n1` reads 0.133%.
Regarding `Cc1ccc(-n2c(C)nc3sc4c(c3c2=O)CCC4)cc1`, the caspase activation is 0.54%.
As for `CCOC(=O)c1cn(CC)c2cc(F)c(F)cc2c1=O`, the figure is 0.158%; as for `CC(=O)Nc1ccc(N=Cc2ccc(N3CCOCC3)cc2)cc1`, -0.682%; as for `CCOC(=O)c1cc(CC)sc1/N=C/C1C(=O)c2ccccc2C1=O`, 0.959%.
As for `Nc1c(C(=O)N2CCCCC2)sc2nc3c(cc12)CCC3`, the caspase activation is -1.2%.
The result for `C[C@H](CO)N1C[C@H](C)[C@H](CN(C)S(=O)(=O)c2cccs2)Oc2ccc(NS(=O)(=O)c3ccccc3)cc2C1=O` reads -0.0772%; that for `CC1CCN(S(=O)(=O)c2ccc3nc(-c4ccccn4)cc(C(=O)NC4CCCC4)c3c2)CC1`, -1.16%.
With `CC(=O)Oc1ccc2occ(C(=O)c3cc4ccccc4o3)c2c1`, the caspase activation was -5.48%.
The result for `C/C=C(/C)C(=O)O[C@H]1CC(C)(C)C[C@H]2C3=CCC4[C@@]5(C)CC[C@H](O[C@@H]6O[C@H](C(=O)O)[C@@H](O[C@@H]7O[C@H](CO)[C@H](O)[C@H](O)[C@H]7O[C@@H]7O[C@H](CO)[C@@H](O)[C@H](O)[C@H]7O)[C@H](O)[C@H]6O[C@@H]6O[C@@H](C)[C@H](O)[C@@H](O)[C@H]6O)C(C)(C)C5CC[C@@]4(C)[C@]3(C)[C@@H](O)[C@@H](O)[C@@]12CO` (some centres undefined) reads -2.44%.
With `CCc1ccccc1NC(=O)c1ccc2snnc2c1`, the caspase activation is 0.441%.
As to `CCOC(=O)C1CCC(CN(Cc2ccccc2)S(=O)(=O)c2ccc(F)c(C)c2)CC1` (centres undefined), the caspase activation is 0.544%.
As for `COc1ccccc1C(=O)N/C(=C\c1ccccc1)C(=O)N1CCOCC1`, the figure is -0.546%.
